The full list was thinned out, with hits kept by preference.
CHX counter – counter-screen for Shiga toxin inhibitors: cycloheximide protein synthesis inhibition; cell reporter, cycloheximide protein synthesis inhibition counterscreen; max response, %; 300,000 compounds, 12% hits; AID 2314; in the data active means max response mostly above about 13%, no sharp cut-off; inactive means mostly below about 14%; further: read at 38.3 µM for the half of the compounds with a filed dose; 0% is about no effect
LmPK inh – inhibitors of Leishmania mexicana pyruvate kinase | Q27686 | purified LmPK, Kinase-Glo ATP luminescence, 1 h | Potency, µM (highest dose often 57.5 µM), for the others: at the top dose activity change, negative = inhibition, usual class: inhibitors | 290,000 compounds, 0.37% hits | AID 1721; further: potency means the concentration at half of the fitted maximal effect; on the % scale 0 is the no-effect control and ±100 the full control effect
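Kinase-Glo luminescence read after 1 h RT reaction of 0.1 nM LmPK with 0.5 mM PEP and 0.1 mM ADP. Activity scaled between uninhibited and enzyme-free controls.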
Giardia FBPA inh – inhibitors of Giardia lamblia fructose-1,6-bisphosphate aldolase. A8B2U2. purified Giardia FBPA. Potency, µM (doses to about 59.6 µM), for inactives: at the top dose activity, negative = inhibition, most hits filed as inhibitors. 290,000 compounds, 0.71% hits; further: potency means the concentration at half of the fitted maximal effect; on the % scale 0 is the no-effect control and ±100 the full control effect; nearly all actives have a fitted effect of over 55% in size
Target sequence (A8B2U2 whole entry, looked up): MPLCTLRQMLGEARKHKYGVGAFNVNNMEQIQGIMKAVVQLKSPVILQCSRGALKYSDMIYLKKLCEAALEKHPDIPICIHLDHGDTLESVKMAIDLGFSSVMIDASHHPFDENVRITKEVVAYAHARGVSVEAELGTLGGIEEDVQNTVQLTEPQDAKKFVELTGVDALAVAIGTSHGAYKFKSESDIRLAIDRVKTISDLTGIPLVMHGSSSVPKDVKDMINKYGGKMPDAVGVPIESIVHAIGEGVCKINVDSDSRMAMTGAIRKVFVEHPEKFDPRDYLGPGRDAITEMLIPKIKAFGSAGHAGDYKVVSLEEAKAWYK
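Giardia FBPA (40 nM reagent) was preincubated 10 min at RT with compound (up to 57.5 uM final), then substrate plus GAPDH/TPI/NAD/arsenate coupling system with diaphorase/resazurin was added; resorufin fluorescence (525/598 nm) was read after 20 min.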
Shiga toxin inh – inhibitors of Shiga toxin in Vero cells; Vero cells, Shiga toxin protein synthesis inhibition reporter; inhibition, % at 38.7 µM; 290,000 compounds, 9.2% hits; AID 2315; in the data active means inhibition mostly above about 28%, no sharp cut-off; inactive means mostly below about 43%; further: 0% is about no effect
Sm TGR block – inhibitors of Schistosoma mansoni thioredoxin glutathione reductase. Q962Y6. purified TGR, DTNB reduction, TNB absorbance 405 nm. Potency, µM (top dose mostly 114 µM), for inactives: at the highest dose activity change, negative = inhibition, actives largely listed as inhibitors. 360,000 compounds, 3% hits. AID 485364; further: potency means the concentration at half of the fitted maximal effect; on the % scale 0 is the no-effect control and ±100 the full control effect; nearly all actives have a fitted effect of over 60% in size
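First, TGR (20 nM dispensed) and NADPH were mixed with compound. Second, a 15 min room-temperature incubation followed. Third, further NADPH and then DTNB were added to start the reaction. Finally, TNB absorbance was monitored kinetically.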
TbPYK inhibitor – T. brucei pyruvate kinase inhibition; TbPYK enzyme, Kinase-Glo Plus ATP luminescence, 45 min; AID 624173; 410,000 compounds, 0.12% hits; Potency, µM (titrated, usually from 76.8 µM), for inactives: at the top dose activity, negative = inhibition, actives largely listed as inhibitors; further: potency means the concentration at half of the fitted maximal effect; on the % scale 0 is the no-effect control and ±100 the full control effect; nearly all actives have a fitted effect of over 50% in size
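In this concentration-response screen, enzyme-free wells defined baseline while DMSO plates tracked drift. Each reaction combined TbPYK, substrate, compound and 130 uM ADP for 45 min at room temperature. Kinase-Glo Plus luminescence gave the signal.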
The depositor's hits bear a star; ? = inconclusive; · = no result shown; + = active, no number; [ ] = remark or other dose. Unless noted, the call rests on the fitted dose curve; in most records, active means well fitted curve in the direction sought with a large enough effect; inconclusive means small, poorly fitted or top-dose-only effect, or another doubt; inactive means no such curve, though single readings can be large; an effect the other way counts as inactive or inconclusive.

SMILES	CHX counter	LmPK inh	Giardia FBPA inh	Shiga toxin inh	Sm TGR block	TbPYK inhibitor
COc1cccc(/C=N/NC(=O)C(C)n2nnc3ccccc32)c1 (centres undefined)	25*	-1%	-3%	23	1%	?
COc1ccc(CN2C[C@@H](CO)O[C@@H](n3cnc4c(NCc5ccc(F)cc5)ncnc43)C2)cc1	·	·	·	·	·	5%
O=C(/C=C/c1ccccc1)Nc1nc(-c2cccs2)ns1	·	·	·	·	11%	20%
O=C(CN1CCCc2ccccc21)N/N=C/c1c(O)ccc2ccccc12	34*	3%	-8%	48*	-8%	-4%
CC(C)c1ccc(NC(=O)[C@@H](C)NC(=O)[C@@H]2Cc3ccccc3CN2)cc1	10	4%	·	12	1%	-6%
O=C(Nc1cccc(Cl)c1)Nc1nc(-c2ccccc2)cs1	-1	0%	-4%	17	0%	-9%
O=C1COc2ccc(C(=O)COC(=O)/C=C/c3ccco3)cc2N1	·	·	·	·	13µM*	-15%
Cc1ccc(NC(=O)c2sc3nc[nH]c(=O)c3c2C)cc1C	·	·	·	·	3%	-7%
COc1ccc2sc(NCc3ccccc3)nc2c1	48*	-5%	15%	146*	4%	3%
Cc1ccc(Cn2nc(C(=O)Nc3ccc(Br)cc3)cc2C)cc1	54*	0%	-4%	154*	13%	-9%
CCc1ccc(-n2nnc(-c3nc(-c4ccc(C)cc4)no3)c2N)cc1	·	·	·	·	2%	0%
Cc1ccc(C(=O)NC(=S)Nc2ccc(CN3CCCCC3)cc2)c(C)c1	1	3%	3%	-10	·	-2%
Cn1c(CN2CCN(C(=O)c3ccccc3Cl)CC2)nc2cc([N+](=O)[O-])ccc21	-4	7%	-4%	-6	-1%	3%
COC(=O)c1cccc(-n2sc3ccccc3c2=O)c1	·	·	·	·	?	6.3µM*
O=c1oc(-c2cccs2)nc2sc3c(c12)CCCCC3	26*	-2%	8%	59*	0%	-4%
COC(=O)c1cc2c(ccn2-c2ccc(F)cc2)n1Cc1ccc(OC)cc1	47*	0%	-4%	54*	-20%	1%
COC(=O)C1=COC(O[C@H]2OC(CO)[C@H](O)C(O)C2O)[C@H]2C1C(=O)C[C@@H]2C (some centres undefined)	·	·	-8%	·	·	·
Oc1ccc(Cc2ccccc2)c2cccnc12	·	·	·	·	·	3%
C/C(=N\NC(=O)c1ccccc1)c1ccc(-n2ccnc2)cc1	37*	4%	2%	60*	3%	-2%
Cc1cccc(CNC(=O)Cn2c(-c3cccs3)cc3ccccc32)c1	·	·	·	·	-5%	8%
COC(=O)NC(c1cccc(C)c1)[C@]1(C(C)=O)CCOC1=O (some centres undefined)	·	·	1%[12.9 µM]	·	·	·
O=[N+]([O-])C(=C1Nc2ccccc2N1)C(Cl)=C(Cl)Cl	16*	6%	?	24	3.2µM*	-3%
Cc1ccc(/C=C2\CCCC3=C2NC(=S)NC3c2ccc(C)cc2)cc1 (centres undefined)	-2	3%	0%	-8	?	-27%
Fc1cccc(CCN2CCNC[C@@H]2Cc2ccccc2)c1	·	·	·	·	·	-1%
COc1ccc(C(=O)N2CCCN(C)CC2)cc1S(=O)(=O)N(C)Cc1ccccc1	·	·	·	·	35µM*	0%
SMILES	CHX counter	LmPK inh	Giardia FBPA inh	Shiga toxin inh	Sm TGR block	TbPYK inhibitor
Cc1ccc(N(CC(=O)NC(C)C)C(=O)CCC(=O)Nc2nccs2)c(C)c1	28*	-2%	-9%	-2	3%	-9%
Cc1ccc(S(=O)(=O)c2nc(S(C)(=O)=O)sc2N2CCC(C)CC2)cc1	-3	1%	·	13	1.8µM*	5%
C/C(=N\NC(=O)c1ccco1)c1ccc(NC(=O)C(F)(F)F)cc1	57*	0%	-3%	61*	-2%	-4%
CCc1ccc(C(=O)NNc2cc(Cl)ccc2Cl)cc1	2	3%	0%	13	18%	-25%
CC(=O)N1c2ccc(S(=O)(=O)N3CCCCCC3)cc2CC1C(=O)NCc1ccccc1F (centres undefined)	·	·	·	·	-1%	-1%
COc1ccccc1/C=C/C(=O)NCC(=O)N/N=C(/C)c1ccco1	-5	2%	-5%	-7	-23%	-2%
Cc1ccc(-c2nnc(N)s2)cc1	43*	-5%	-3%	66*	0%	5%
Cc1cc(C(=O)COC(=O)c2ccc(O)cc2)c(C)n1CC1CCCO1 (centres undefined)	59*	-2%	13%	107*	-13%	-16%
Cc1ccccc1Nc1nc(N)nc(COC(=O)CCS(=O)(=O)c2ccc(Cl)cc2)n1	·	·	·	·	-18%	2%
Cn1c(SCC(=O)Nc2nccs2)nnc1C12CC3CC(CC(C3)C1)C2	27*	-1%	12%	37	-15%	-3%
COc1ccc(-n2c(=O)c3c4c(sc3n(Cc3ccc(F)cc3)c2=O)CCCC4)c(OC)c1	·	·	·	·	-3%	-8%
COc1ccccc1N1CCN(C(=O)c2ccc(Cl)c(S(=O)(=O)NCc3ccco3)c2)CC1	28*	-3%	1%	66	-3%	2%
COc1c(/C=N/Nc2ccc(C(=O)O)cc2)c(CCN(C)C(C)=O)cc2c1OCO2	25*	-6%	-1%	70*	1%	-4%
Clc1ccc(-c2cnc(Oc3ccccc3)nc2)cc1	74*	-1%	2%	163*	12%	-6%
Cc1nn(CCc2n[nH]c(=S)n2-c2cccc(Cl)c2)c(C)c1[N+](=O)[O-]	-8	8.9µM*	-5%	-14	-3%	?
CCC(=O)Nc1nc2c(OC)ccc(OC)c2s1	-8	0%	-15%	-20	0%	2%
COc1ccc(N2C(=O)CC(NCC#N)C2=O)cc1 (centres undefined)	2	3%	0%	-2	14µM*	-8%
Cc1ccc(NC(=O)CSc2nnc3[nH]c(=O)cc(-c4ccccc4)n23)cc1Cl	·	·	·	·	6%	-2%
O=C1CS(=O)(=O)C2(C(=O)N(Cc3cccc(F)c3)c3ccccc32)N1c1ccccc1 (centres undefined)	·	·	·	·	1%	-1%
O=C(Cn1ccc(NC(=O)OCc2ccccc2)nc1=O)NCc1ccccn1	·	·	·	·	4%	-2%
O=C(NC(=S)Nc1cccc(S(=O)(=O)NC2=NCCC2)c1)c1cc(-c2ccco2)nc2ccccc12	-1	-2%	-6%	2	13µM*	-28%
CCS(=O)(=O)c1ccc2oc(Nc3ccccc3Br)nc2c1	35*	16µM*	15%	79*	6%	1%
O=[N+]([O-])c1ccc(-c2cn(-c3ccccc3F)c(=S)[nH]2)cc1	42*	-1%	1%	131*	13%	-44%
S=c1[nH]nc(COc2ccc3ccccc3c2)o1	15	2%	10%	43*	-20%	?
